Consider 38 molecules from PubChem BioAssay (EPA / NIEHS).

Inconclusive results are not listed. The source made the active and inactive calls. The calls were made as follows: active = hit-call score of the fitted dose curve at least 0.9, where 1 is the maximum; inconclusive = response in the unintended direction; inactive = score below 0.9.

The nature of this test: ACEA_ER_AUC_viability: ACEA Biosciences xCELLigence Real-Time Cell Analysis on Estrogen Receptor Agonism for Viability (AID 2283782).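 Also: hit means loss of impedance signal meaning reduced cell growth or viability.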 The gist of the method:
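Continuous-exposure impedance cell analysis uses T-47D cells in charcoal-stripped serum, eight 1:4 dilutions topping at 100 uM final, biological duplicate. Area under the growth curve at 80 h is fitted against DMSO baseline.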
Turning to `[Cl][Sc]([Cl])[Cl]`, the result was inactive. Same read-out and setting: in the case of `CC(C)OC(=O)c1ccccc1` it was “inactive”.

For the molecule `CC=C(C)C=CC=C(C)C`, the AC50 was 50 µM (active). `CCOC(=O)OC(=O)OCC`: the result was inactive. As to `CCC(C)C(=O)OCCc1ccccc1` (stereo not drawn), the call was inactive. `c1ccc2c(c1)[nH]c1ccccc12`: the AC50 is 36.4 µM (active).

`CCN(CC)c1cccc(C)c1`: the AC50 was 27.9 µM (active). As to `COC(=O)C=Cc1ccccc1`, the call was inactive. The same measure, in the same setting: then `CC1=CP(=O)(c2ccccc2)CC1` (stereo not drawn), with “inactive”. For the molecule `N=C1C=CC(=C(c2ccc(N)cc2)c2ccc(N)cc2)C=C1`, the AC50 was 34.5 µM (active). Still for that read-out and setting: then `C[N+](C)(C)CCCNS(=O)(=O)C(F)(F)C(F)(F)C(F)(F)C(F)(F)C(F)(F)C(F)(F)C(F)(F)C(F)(F)F`, with 111 µM (active). `C1CCSC1`: the molecule was classed as inactive. Same read-out and setting: then `CC(=O)OCCc1ccccc1`, with “inactive”. For the molecule `CC1=CC(C)C(C=O)CC1` (stereo not drawn), the outcome was inactive. Turning to `CCc1cccc(C)c1N(C(=O)CS(=O)(=O)O)C(C)COC` (stereo not drawn), the half-maximal activity concentration (AC50) is 50 µM (active).

Regarding `Nc1cccc(N)n1`, the molecule was called inactive. The same measure, in the same setting: then `C=CC(=O)OCCCCCCCC(C)C`, with “inactive”.

For the molecule `CCC(C)N` (stereo not drawn), the AC50 was 74.5 µM (active). Turning to `C=Cc1cccc(C)c1`, the outcome was inactive. Turning to `COc1ccc(C(=O)/C(Br)=C\C(=O)O)cc1`, the AC50 is 29.2 µM (active).

Turning to `CC(=O)CCC=C(C)C`, the result was inactive. With `Clc1cccnc1`, the call was inactive. For `CC/C=C\C/C=C\C/C=C\CCCCCCCC(=O)OC`, the outcome was inactive. Turning to `CCCc1ccc(O)c(OC)c1`, the result was inactive. For `OCCCc1ccccc1`, the result was inactive. In the case of `Cc1cc(=O)[nH]c(=O)[nH]1`, the molecule was classed as inactive. For `CN1CCN(C)CC1`, the outcome was inactive. Still for that read-out and setting: in the case of `CC(C)CCCCCOC(=O)CS` it was “inactive”.

Regarding `CC(=O)C(C)C`, the molecule was called inactive. The same measure, in the same setting: in the case of `CC(C)(CO)COC(=O)C(C)(C)CO` it was “inactive”. Regarding `CC1=C(O)C(=O)C(C)O1` (stereo not drawn), the AC50 is 66.8 µM (active).

Take `CC(C)C(=O)OCCOc1ccccc1`: the molecule was classed as inactive. On the same count and under the same terms, then `C=CC(=O)NC(C)(C)C`, with “inactive”; and `N#CC1(N)CCCCC1`, with “inactive”; and `C=CC(=O)OCCCCCCCCCC`, with “inactive”.

With `C=CC(C)(O)CC/C=C(\C)CC` (stereo not drawn), the AC50 was 50 µM (active).

Take `CCOB(OCC)OCC`: the outcome was inactive. In the case of `CC1CCC(=O)C1=O` (stereo not drawn), the AC50 was 10.3 µM (active).

As usually defined, the AC50 is the concentration giving half of the maximal activity seen.
